Screening data deposited in PubChem by Sanford-Burnham Center for Chemical Genomics.
A selection: hits, their analogues and other compounds. The true share with any hit is near 3.9%.
TROY signal inh: blocks TROY-dependent signaling in reporter cells | Q293 LMP1-TROYcd NF-kB luciferase reporter, 4 h | inhibition, % at 10 µM | actives 0.98% (n = 360,000) | AID 1347056;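 active means compounds whose plate-normalised and pattern-corrected inhibition of the luciferase reporter signal at the single screening dose is 50% or more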
TWEAK Fn14 block: blocks TWEAK-Fn14 interaction in a reporter cell assay; inhibition, % at 10 µM; actives 2% (n = 360,000); TWEAK-stimulated Fn14 reporter cells, luciferase luminescence, 8 h; in the data active means inhibition above about 50%
HIF-2a inh: HIF-2a inhibition; 786-0 RCC cells HIF-2a reporter, luciferase luminescence, overnight; inhibition, % at 18.8 µM; actives 0.72% (n = 360,000); AID 624352;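 active means inhibition of the luminescence signal of 40% or more relative to plate controls, in a single-dose primary screen at 18.75 µM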
Peg3 prom inh: inhibitors of Peg3 promoter; actives 1.7% (n = 360,000); inhibition, % at 20 µM; AID 588405; HeLa PEG-Prom luciferase reporter, luminescence, overnight;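 active means inhibition of at least 50% at 20 µM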
KKLEB cytotox: reduces viability of KKLEB cystic fibrosis airway cells | KKLEB CF airway cells viability, ATPlite luminescence, overnight; active compounds read low; cells stimulated with P. aeruginosa culture filtrate | activity change (cytotoxicity), % at 5 µM | actives 0.36% (n = 360,000);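 active means corrected activity change at or below -50% at 5 µM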
CF NFkB block: blocks PAF-induced NF-kB reporter in cystic fibrosis cells. KKLEB NF-kB-GFP reporter, GFP fluorescence overnight. inhibition, % at 5 µM. actives 0.86% (n = 360,000);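 active means at least 50% inhibition at 5 µM, scaled per plate between neutral and stimulator controls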;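 further: PAF is a Pseudomonas aeruginosa culture filtrate used as stimulus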
Each line names hits and unclear results; the compound was inactive in the other large screens.

CC(C)CCN1CCN(Cc2cc(F)ccc2-n2cccn2)CC1CCO (centres undefined)	none
O=C(Nc1ccc(CN2CCOCC2)cc1)c1ccc(-c2ccc(Cl)cc2Cl)o1	none
NS(=O)(=O)c1ccc(CNC(=O)Cc2cccs2)cc1	none
COc1ccc(NC(=O)c2cnn(-c3ccccc3)c2C)cc1	TWEAK Fn14 block 50
COc1ccc(N2CCN(C(=O)c3ccc(CS(=O)(=O)c4ccccc4C)o3)CC2)cc1	none
Cc1ccc(N=C2NC(=O)/C(=C/c3cccs3)S2)cc1C	CF NFkB block 51.5
CC(=O)Nc1cccc(NCC(=O)Nc2cc(S(=O)(=O)N3CCCCC3)ccc2Cl)c1	none
COc1cc(OC)cc(-c2sc3ccc(OC)cc3c2-c2ccc(OCCN3CCCCC3)cc2)c1	Peg3 prom inh 90, KKLEB cytotox -75, CF NFkB block 69
Cc1ccc(Oc2ccccc2NC(=O)CN2C(=O)NC3(CCCC3)C2=O)cc1	none
CC(=O)c1cccc(-c2ccc3c(c2)C(C)(Cc2ccccc2F)C(=O)N3)c1 (centres undefined)	TWEAK Fn14 block 58
NNC(=O)c1ccc(CSc2cccc3cccnc23)cc1	none
O=C(NCCCNC(=O)c1ccco1)c1ccc(Cl)cc1	TROY signal inh 61, TWEAK Fn14 block 70
COc1ccc(-n2c(-c3ccc(Br)cc3)c[n+]3c2CCC3)cc1	none
O=C(CSc1ccc(-c2ccccn2)nn1)c1ccc(F)cc1	TWEAK Fn14 block 82
CN1CCN(/N=C/c2ccc(N(c3ccccc3)c3ccccc3)cc2)CC1	TROY signal inh 64, HIF-2a inh 90, Peg3 prom inh 97
CCCCCOc1ccc(CSC(=N)N)cc1[N+](=O)[O-]	Peg3 prom inh 107
NNC(=O)COc1ccc(C(F)(F)F)cc1	none
N#Cc1ccc(NC(=O)CSc2cn[nH]n2)cc1	TWEAK Fn14 block 90
CC1CC(CN)CC(CO)C1 (centres undefined)	TWEAK Fn14 block 53.2
O=C(O)CCCCCN1C(=O)/C(=C/c2cn(-c3ccccc3)nc2-c2cccs2)SC1=S	CF NFkB block 68
Cc1sc2ncnc(N/N=C/c3ccc(O)cc3)c2c1C	TWEAK Fn14 block 52
Cn1c(N)c(Sc2ccc([N+](=O)[O-])cc2)c(=O)n(C)c1=O	none
C[C@@H]1CN([C@@H](C)CO)C(=O)c2cc(NC(=O)Nc3ccccc3)ccc2O[C@H]1CN(C)C(=O)Nc1cccc2ccccc12	TROY signal inh 52
CC(=O)NCCc1ccc(S(=O)(=O)N2CCCC2)cc1	TWEAK Fn14 block 82
C[C@@H]1CN([C@H](C)CO)C(=O)CCCn2nncc2CO[C@H]1CN(C)C(=O)C1CC1	none
CN1CCN(C2Cc3cc(F)ccc3Sc3ccc(Cl)cc32)CC1 (centres undefined)	none
O=C(CCS(=O)(=O)c1ccc(Br)cc1)Nc1ccccc1Cl	none
S=C(Nc1ccccc1Cl)N1CCCC(c2ccccc2)=N1	none
CCN1C(=O)c2cccc3c(S(=O)(=O)N(C(=O)c4cccnc4)c4ccc(OC)cc4)ccc1c23	TWEAK Fn14 block 62.5
COc1ccc(C2(C)CC(C)(C)Nc3ccccc32)cc1 (centres undefined)	none
CC(=O)c1ccc(N=Nc2ccc(N(C)C)cc2)cc1	TROY signal inh 54, TWEAK Fn14 block 104
COc1ccc(CC(=O)Nc2cccc(-c3nnc(-c4ccc(C)cc4)o3)c2)cc1OC	TROY signal inh 64, TWEAK Fn14 block 102, Peg3 prom inh 111
CCCCCCCc1ccc(-c2ccc(O)cc2)nc1	none
COc1ccc(NS(=O)(=O)c2cccc(C(=O)NNC(=O)c3cccc(NC(C)=O)c3)c2)cc1	none
CC1CCCC(NC(=O)CNC(=O)c2cccs2)C1C (centres undefined)	none
Nc1ccc(C=C2C=Cc3ccccc32)cc1	none
C[C@H](NC(=O)c1ncn2c1c(=O)[nH]c1ccccc12)c1ccccc1	none
Cc1ccc(N2C(N)=C(C#N)C(c3cccnc3)C3=C2CC(C)(C)CC3=O)cc1 (centres undefined)	none
CCn1c(SCC#N)nc2ccccc2c1=O	none
CC(C)CCn1cnc2c(oc3nc4c(cc32)CCCC4)c1=O	TROY signal inh 55, TWEAK Fn14 block 76
